# High-throughput results (PubChem)
# Hits are enriched below; roughly 31% of the tested compounds scored in any of these assays.
# CYP2C9 inhib: blockers of cytochrome P450 2C9 activity – biochemical, luminescence, ADME assay, primary screen; AID 777, 2007; actives 20% (n = 96,000); inhibition, % at 5 µM; CYP2C9 Supersomes, luciferin-H conversion;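 active = blocking of liver enzyme CYP2C9 beyond about 50% at 5 µM, limit read from the data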
# CYP2C19 activ: human CYP2C19 activators, primary screen, biochemical, luminescence; Cytochrome P450 2C19 (Homo sapiens), P33261; recombinant CYP2C19, luciferin-H EGE luminescence; hits give high values; 0 = fully inhibited enzyme, 1 = untreated enzyme; activation factor at 5 µM; 96,000 tested, under 10 active;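 active = activation factor of at least 2 at 5 µM in the primary screen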;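 note: 0 = wells with 2.5 mM tranylcypromine and 1 = vehicle-only wells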
# Target sequence (P33261 whole entry, looked up): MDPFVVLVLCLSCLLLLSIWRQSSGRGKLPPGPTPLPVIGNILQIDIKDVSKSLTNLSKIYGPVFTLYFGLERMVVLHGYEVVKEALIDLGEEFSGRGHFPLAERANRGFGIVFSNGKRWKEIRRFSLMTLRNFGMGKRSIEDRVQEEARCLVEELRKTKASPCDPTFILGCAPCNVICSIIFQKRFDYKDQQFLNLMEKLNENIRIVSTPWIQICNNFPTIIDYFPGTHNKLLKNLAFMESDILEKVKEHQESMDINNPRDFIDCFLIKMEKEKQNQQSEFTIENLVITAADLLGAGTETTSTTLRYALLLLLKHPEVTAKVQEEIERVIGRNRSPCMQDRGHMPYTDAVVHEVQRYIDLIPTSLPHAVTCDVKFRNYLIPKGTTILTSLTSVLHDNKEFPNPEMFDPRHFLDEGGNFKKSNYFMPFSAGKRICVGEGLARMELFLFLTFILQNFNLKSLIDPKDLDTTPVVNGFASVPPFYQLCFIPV
# PLAP activator: PLAP enzyme activators, biochemical, luminescence, HTS. Alkaline phosphatase, placental type (Homo sapiens), P05187. purified PLAP enzyme, luminescent substrate read-out; hits give high values. activation fold at 20 µM. actives 1.2% (n = 96,000); in the data active = activation fold above about 2
# CYP2C19 inhib: blockers of cytochrome P450 2C19 activity – biochemical, luminescence, ADME assay, primary screen; P33261; CYP2C19 Supersomes, luciferin-H EGE luminescence, 30 min; inhibition, % at 5 µM; actives 21% (n = 96,000);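 active = CYP2C19 inhibition above a set limit at 5 µM in the primary screen, cut at about 50% in these data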;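 note: plate controls were negative control wells for no effect and 2.5 mM tranylcypromine positive control for full effect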
# CYP2C9 activ: human CYP2C9 activators, primary screen, biochemical, luminescence | Cytochrome P450 2C9 (Homo sapiens), P11712 | recombinant CYP2C9, luciferin-H conversion; hits give high values; factor 1 = untreated enzyme, 0 = blocked | activation factor at 5 µM | actives 1.4% (n = 96,000) | AID 1024, 2008;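 active = activation factor of 2 or more for CYP2C9 at a 5 µM dose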;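 note: 0 = sulfaphenazole-blocked wells and 1 = vehicle-only wells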
# The depositor's hits bear a star.
SMILES,CYP2C9 inhib,CYP2C19 activ,PLAP activator,CYP2C19 inhib,CYP2C9 activ
CCOc1ccc(-n2c(=O)c3c4c(sc3n(CC(=O)NCc3ccco3)c2=O)CCC4)cc1,18.3,1,1.2,2.0,0.8
CC1(C)N=C(SCC(=O)Nc2ccc(Cl)cc2)C(c2ccccc2)=N1,68.0*,0.2,1.4,76.6*,0.3
CCOC(=O)Nc1ccc2c(c1)N(C(=O)N(C)C)c1ccccc1CC2,91.5*,0.3,1.6,72.5*,0.1
Cc1cccc(N2CCN(C(=O)C3CCN(S(=O)(=O)c4cccnc4)CC3)CC2)c1C,19.8,0.9,1.4,14.5,0.8
Cn1cc(SCC(=O)NCc2ccc3c(c2)OCO3)c2ccccc21,68.6*,0,0.8,99.9*,0.3
CCOC(=O)CSc1nnc([C@H](Cc2ccccc2)NC(=O)OC(C)(C)C)o1,0.9,0.6,1.3,40.8,1
COc1ccc(Cn2nnnc2C(c2cccs2)N2CCCCCC2)cc1 (configuration not stated),91.8*,0,1.3,99.6*,0.1
CCOc1ccccc1N(CC(=O)NC1CCCCC1)S(C)(=O)=O,20.4,0.7,1.6,33.5,0.8
O=C1CC(c2ccc(Cl)cc2)CC(O)=C1C=NCc1ccc(Cl)c(Cl)c1 (configuration not stated),39.8,0.8,0.9,19.6,0.6
Nc1c(S(=O)(=O)c2cccs2)c2nc3ccccc3nc2n1Cc1ccc2c(c1)OCO2,90.9*,0.6,1,42.4,0.1
COc1cccc(N2CCN(C3CC(=O)N(c4ccc(F)c(Cl)c4)C3=O)CC2)c1 (configuration not stated),55.4*,0.7,1.4,30.8,0.4
CCCCNC(=O)c1ccc(CS(=O)(=O)c2ccc(OC)cc2)o1,-1.0,0.9,0.9,10.7,1
Cc1ccnc(Sc2nc3c(c(=O)[nH]c(=O)n3C)n2CCCc2ccccc2)n1,40.1,0.7,1.6,26.0,0.6
O=C(CCCCCn1c(=S)[nH]c2cc3c(cc2c1=O)OCO3)N1CCN(Cc2ccccc2)CC1,69.6*,0.5,1.4,46.2,0.3
COCCCNC(=O)c1c(N)n(/N=C/c2ccccn2)c2nc3ccccc3nc12,52.2*,0.5,1.2,47.4,0.5
COc1ccc(CCNC(=O)CN(c2ccccc2OC)S(C)(=O)=O)cc1,96.6*,0.1,1,92.9*,0
COC(=O)CCSCC(=O)Nc1nnc(C)s1,-14.1,1.2,1.1,-18.5,1.1
CCOc1ccc2nc(NS(=O)(=O)Cc3ccccc3)sc2c1,96.2*,0.2,0.9,76.8*,0
CCOc1ccc(OCC)c(S(=O)(=O)NCc2ccccn2)c1,14.1,0.6,1.2,43.4,0.9
CN(Cc1ccco1)C(=O)C1CCC(=O)N1Cc1ccc(F)cc1 (configuration not stated),8.3,0.9,1,12.1,0.9
COc1cccc(OCCNc2cc(N3CCCCC3)ccc2[N+](=O)[O-])c1,69.7*,0.7,1,26.5,0.3
COC(=O)c1c(C)[nH]c(C(=O)CSc2nnnn2-c2ccccc2)c1C,-3.5,1.1,1,-8.7,1
COC(=O)c1c(-c2cccnc2)csc1NC(=O)c1cc(C)on1,28.2,0.8,0.9,19.2,0.7
N#Cc1nc(-c2ccccc2Cl)oc1NCC1CCCO1 (configuration not stated),64.5*,0.4,1.3,64.4*,0.4
COc1ccccc1C(=O)NCCC(=O)N1CC(=O)Nc2ccccc21,-96.6,1.2,1,-17.3,2*
Cc1ccc([N+](=O)[O-])cc1NC(=O)CCCOc1ccccc1,-129.7,0.7,0.8,31.4,2.3*
CC(C)(C)OC(=O)N[C@@H](Cc1ccccc1)c1nnc(S(=O)(=O)Cc2cccc(F)c2)o1,60.2*,0.6,1.8,42.0,0.4
CSc1nc(C)c2c(n1)OC(CN1C(=O)c3ccccc3C1=O)C2 (configuration not stated),15.1,0.9,0.9,6.7,0.8
O=C(C1CCN(S(=O)(=O)c2cccc3cccnc23)CC1)N1CC=C(c2ccccc2)CC1,-31.1,0.2,1.4,75.4*,1.3
